Hit rate of the full screen: of about 360,000 compounds, about 4,500 (1.2%) were called active. This is one part of a sample in which actives are shown more often than they occur. Values without a mark were called inactive. Rule as the data show it: active = inhibition above about 30%; inactive = the rest.
Assay: inhibition of GDH and TPI enzymes – biochemical, absorbance, full deck, artefact control for M. tuberculosis FBA inhibitor project, primary screen (AID 588335);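 also: 0% = DMSO wells and 100% = wells lacking the enzyme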
Conditions: GDH-TPI coupled enzyme counterscreen, NADH absorbance; at 4.8 µM; active compounds read high

In order of rising inhibition:
1. Cc1ccccc1C(=O)Nc1ccccc1Sc1ccccc1  -10.9%
2. CSc1ccccc1NC(=O)c1cc(Cl)sc1Cl  -10.3%
3. O=C1NC(c2ccccc2)=NC1(Nc1ccccn1)C(F)(F)F (configuration not stated)  -8.86%
4. COc1ccc(-c2ccc(OC(=O)NC3CCS(=O)(=O)C3)cc2)cc1 (configuration not stated)  -7.23%
5. CCOc1ncccc1C(=O)N(C)CC(=O)Nc1ccc(F)cc1  -5.34%
6. CN1CCN(C(=O)CCc2ncc(C(F)(F)F)cc2Cl)CC1  -4.79%
7. CCO[C@@H]1OC(C(N)=O)=C[C@H](c2ccc(Br)cc2)[C@H]1CCCO  -4.48%
8. COc1ccc(CN(C)C(C)C(=O)NC2CCCc3ccccc32)cc1 (configuration not stated)  -4.42%
9. COc1ccc(CNC(=O)C[C@H]2C[C@H](C(=O)N3CCOCC3)[C@@]3(CCC4CCCC4)c4[nH]c5ccc(Cl)cc5c4CCN3C2=O)cc1OC  -3.13%
10. CC(C)c1ccc(S(=O)(=O)N2CCN(C(=O)CN3C(=O)NC(C)(c4ccccc4)C3=O)CC2)cc1 (configuration not stated)  -2.79%
11. COc1cc(Nc2nc3ccc(Cl)cc3n3cnnc23)cc(OC)c1OC  -2.21%
12. CC(=O)n1cc([C@@H]2C=C(C(=O)N3CCN(Cc4ccc5c(c4)OCO5)CC3)O[C@H](OCc3ccc(CO)cc3)C2)c2ccccc21  -1.76%
13. O=C(NCc1cccs1)c1ccc2c(c1)ncn2C1CCCC1  -1.75%
14. O=C(CCN1C(=O)c2ccccc2C1=O)NCCCn1ccnc1  -1.58%
15. O=C(NCCCn1ccnc1)/C(=C\c1ccccc1F)NC(=O)c1ccccc1  -0.75%
16. COc1ccc(C(=O)NCC2CCCCC2)cc1S(=O)(=O)N1CCCC1  1.39%
17. CCN(CC(=O)NC(C)C)C(=O)c1cc(S(=O)(=O)N2CCCCC2)ccc1N1CCCCC1  2.16%
18. CCOc1cc2c(Cl)ncnc2c(OCC)c1OCC  2.46%
19. CCOC(=O)C1=C(O)/C(=C/c2cc(C)n(-c3ccccc3)c2C)N=C1C  2.64%
20. NC(=O)c1nsc(C(=O)N(CCCN2CCOCC2)C(C(=O)NC2CCCCC2)c2ccc(Cl)cc2)c1N (configuration not stated)  3.02%
21. CCOC(=O)C1(CCOc2ccccc2)CCN(C(=O)c2cncs2)CC1  3.14%
22. O=C(COc1cc(Cl)c(Cl)cc1Cl)NCCc1ccccn1  3.15%
23. CSC1=N/C(=C\C=C\c2cccs2)C(=O)S1  4.56%
24. COc1ccc(N2CCN(CCNC(=O)Nc3cc(Cl)ccc3Cl)CC2)cc1  5%
25. COc1ccc(N2CCN(CCNC(=O)c3nnc(Cc4c(F)cccc4Cl)o3)CC2)cc1  5.33%
26. CC(Sc1nc2cc(Cl)ccc2s1)C(=O)Nc1ccc2c(c1)OCO2 (configuration not stated)  5.49%
27. CCOC(=O)C1(Cc2ccccc2C)CCCN(C(=O)c2ccc(COC)o2)C1 (configuration not stated)  6.53%
28. O=C(COC(=O)COc1cc(Cl)c(Cl)cc1Cl)NC1CC1  7.02%
29. CCc1cc(=O)oc2c(C)c(OCC(=O)N3CC[C@@]4(O)CCCC[C@H]4C3)ccc12  7.84%
30. Cc1ccc(C(=O)NNC(=O)c2cc3cc4ccccc4nc3s2)cc1  10.2%
31. COC(=O)c1c(-c2ccsc2)oc2ccc(-c3cc(OC)c(OC)c(OC)c3)cc12  10.3%
32. Cc1cc(OCCCC(=O)NCCN2C(=O)S/C(=C\c3cccnc3)C2=O)ccc1Cl  11.2%
33. Cc1ccc(NC(=O)c2ccc(Oc3ncccn3)cc2)cc1  11.6%
34. O=C(CN1C(=O)/C(=C/c2ccccc2F)Sc2ccccc21)NCc1cccnc1  12.4%
35. Cc1cc(C)c2c(-c3ccc(F)cc3)c(C#N)c(=O)n(C)c2n1  12.6%
36. CN(CCO)c1ccc(/C=N/Nc2nncc3ccccc23)cc1  15.2%
37. Oc1oc(-c2ccccc2Br)nc1/C=N/c1ccccn1  15.5%
38. O=C(O)CC(Cc1ccccc1)C(=O)Nc1ccc([N+](=O)[O-])cc1 (configuration not stated)  19.3%
39. CSc1ccc(-c2c(C#N)c(N)nc3c2c(C)nn3-c2ccccc2)cc1  21.3%
40. COc1ccc(C2=NS(=O)(=O)N(C)C(C(=O)NC(C)c3ccccc3)=C2)cc1 (configuration not stated)  23.1%
41. COc1ccc(C2=NS(=O)(=O)N(C)C(C(=O)N3CCCCC3)=C2)cc1  24.4%
42. COc1ccccc1/C=C1\SC(=O)N(CCC(=O)N(C)C2CCS(=O)(=O)C2)C1=O (configuration not stated)  26.5%
43. COc1cc(NC(=O)C2=CC(c3ccc(C)cc3)=NS(=O)(=O)N2C)cc(OC)c1OC  27.7%
44. COc1cc(NC(=O)C2=CC(c3ccco3)=NS(=O)(=O)N2C)cc(OC)c1OC  30.4%

In the case of `CC(N=Cc1nc(-c2ccccc2)oc1O)c1ccccc1` (configuration not stated), the inhibition is reported as 46.8% (active).
In the case of `Cn1c(=O)c2c(-c3cccc(Br)c3)c(C#N)c(N)nc2n(C)c1=O`, the inhibition is reported as 32.1% (active).
For `COc1ccc(NC(=O)NCCN2CCN(c3ccc(C)cc3)CC2)c(Cl)c1`, the inhibition was 32.2% (active).
For `COc1ccc(/C=C2\SC(=O)N(CCC(=O)NCCCn3ccnc3)C2=O)cc1`, the inhibition was 43.6% (active).
For `O=C(CN1C(=O)S/C(=C\c2ccccc2F)C1=O)NCCCn1ccnc1`, the inhibition was 33.6% (active).
In the case of `COc1ccc(/C=C2\SC(=O)N(CCC(=O)NC3CCS(=O)(=O)C3)C2=O)cc1` (configuration not stated), the inhibition is reported as 41% (active).
In the case of `NC(=S)NN=Cc1ccc(OC(=O)COc2cc(Cl)c(Cl)cc2Cl)cn1`, the inhibition is reported as 49.8% (active).
In the case of `COc1cc(/C=N/Nc2nn3cnnc3c3ccccc23)cc(OC)c1OC`, the inhibition is reported as 43.1% (active).
With `COc1ccc(NC(=O)C2=CC(c3ccc(OC)c(OC)c3)=NS(=O)(=O)N2C)cc1` the inhibition was 32.7% (active).
With `COc1ccc(C2=NS(=O)(=O)N(C)C(C(=O)N(C)Cc3ccccc3)=C2)cc1` the inhibition was 34% (active).
In the case of `Cc1ccc(C(=O)NNc2ncnc3ccccc23)cc1`, the inhibition is reported as 43.8% (active).
With `Cc1cccc(C)c1-n1c(C)cc(/C=C2\C(=O)NN(c3ccccc3)C2=O)c1C` the inhibition was 33% (active).
In the case of `CSc1ccccc1NC(=O)c1cnc2sc(C)cn2c1=O`, the inhibition is reported as 32.6% (active).

— PubChem BioAssay AID588335 (The Scripps Research Institute Molecular Screening Center, 2011)
